Test results reported in PubChem BioAssay (NCATS).
Values joined by “and” are separate entries in the source; they are usually repeats but may differ in a detail not shown here. Equal values may be shown once. Results filed as inconclusive are left out. Entries that show only a call come without a potency. Active and inactive are the calls of the source. Unless noted, the call rests on the fitted dose curve; in most records, active means well fitted curve in the direction sought with a large enough effect; inconclusive means small, poorly fitted or top-dose-only effect, or another doubt; inactive means no such curve, though single readings can be large; an effect the other way counts as inactive or inconclusive.

How the values were obtained:
[1] = qHTS assay to identify small molecule inhibitors of chordoma cells - UCH-2 (AID 1259356); further: series mostly up to about 46 µM
[2] = P-glycoprotein substrates identified in KB-8-5-11 adenocarcinoma cell line, qHTS therapeutic library screen (AID 1346987); further: nearly all actives have a fitted effect of over 65% in size; further: potency means the concentration at half of the fitted maximal effect
How it was run: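 Luminescence from CellTiter-Glo, read 5 min after addition, quantified survival of KB-8-5-11 (P-gp-overexpressing) cells exposed to compounds for 72 h. AC50 was derived from concentration-response curves.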

[3] = Natriuretic polypeptide receptor (hNpr1) antagonism - Pilot counterscreen GloSensor control cell line (AID 1347045; calls by dose curve; further: series mostly up to about 38 µM)
How it was run: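 Cells were first seeded and incubated overnight at 37C, then loaded with 2% GloSensor substrate for 2 h. Compounds were added for 30 min at room temperature, followed by a baseline read, 50 uM SNP and a final read after 20 min.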

[4] = target: Atrial natriuretic peptide receptor 2 (Homo sapiens) (UniProt P20594); experiment: Natriuretic polypeptide receptor (hNpr2) antagonism - Pilot subtype selectivity assay (AID 1347050; calls by dose curve)
How it was run: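 Read-out: GloSensor luminescence (CCD imager), baseline vs post-stimulation. HEK293 cells expressing hNpr2; compounds pre-incubated 30-50 min at ambient temperature; hNppC 1 nM final, 20 min.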

[5] = NS1 protein of Zika virus - qHTS assay to identify small molecule inhibitors in human HEK 293 cells (AID 1347053); further: nearly all actives have a fitted effect of over 55% in size; further: potency means the concentration at half of the fitted maximal effect
How it was run: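 Readout was TR-FRET using paired anti-NS1 antibodies after 24 h infection of HEK 293 cells with ZIKV MR766 (MOI = 0.5). Compound preceded virus by 1 h; reduced signal reflects lower NS1 expression.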

[6] = target: T1, Tyrosine-protein phosphatase non-receptor type substrate 1 (Homo sapiens) + Leukocyte surface antigen CD47 (Homo sapiens) (UniProt P78324+Q08722); experiment: CD47-SIRPalpha protein protein interaction - Alpha assay qHTS validation (AID 1347059);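 further: bead proximity luminescence from CD47 binding SIRPalpha after compound preincubation with SIRPalpha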
How it was run: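 In PBS (pH 7.4) with 0.05% IGEPAL CA-630, compound is preincubated with biotin-Avi-SIRPalpha ectodomain before His-CD47 ectodomain and affinity beads are added. Light-protected room-temperature incubations; AlphaScreen readout.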

[7] = target: Parathyroid hormone/parathyroid hormone-related peptide receptor (Homo sapiens) (UniProt Q03431); experiment: qHTS for PTHR1 Agonists: Optimization Screen against the NCGC LOPAC library (AID 1347079);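 further: GloSensor cAMP luminescence in HEK-293 GP2 cells expressing human PTHR1 with IBMX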
How it was run: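 HEK-293 GP2 cells, PTHR1 + GloSensor cAMP; 3000 cells/well, o/n. Luciferin + IBMX 0.5mM each (stock), 1 hr 37C. Cpd titration, 1 hr 37C. Lum after 15 min RT. Ctrl M-PTH(1-15) top 10uM.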

[8] = qHTS of pediatric cancer cell lines to identify multiple opportunities for drug repurposing: Primary screen for TC32 cells (AID 1347089); further: nearly all actives have a fitted effect of over 60% in size; further: potency means the concentration at half of the fitted maximal effect
How it was run: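 Luminescent ATP read-out (CellTiter-Glo) of metabolically active TC32 cells after 48 h exposure. Concentration-response curves came from 11-point (MIPE, 0.78 nM–46 µM) or 8-point (NPC, 0.59 nM–46 µM) primary titrations; follow-up used 11 points.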

[9] = qHTS of pediatric cancer cell lines to identify multiple opportunities for drug repurposing: Primary screen for SJ-GBM2 cells (AID 1347091); further: potency means the concentration at half of the fitted maximal effect
How it was run: (§1)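 Eight- or eleven-point concentration series, 48 h treatment at 37 degrees C in growth media; readout CellTiter-Glo luminescence. Potency and efficacy were taken from the concentration-response curves.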

[10] = qHTS of pediatric cancer cell lines to identify multiple opportunities for drug repurposing: Primary screen for A673 cells (AID 1347092); further: nearly all actives have a fitted effect of over 45% in size; further: potency means the concentration at half of the fitted maximal effect
How it was run: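 Cell viability of A673 measured by CellTiter-Glo ATP luminescence after 48 hours compound exposure. Dilution series spanned 0.78 nM to 46 µM (MIPE, 11-point) or 0.59 nM to 46 µM (NPC, 8-point); bortezomib 2.3 uM positive control.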

[11] = target: Atrial natriuretic peptide receptor 1 (Homo sapiens) (UniProt P16066); experiment: Natriuretic polypeptide receptor (hNpr1) antagonism - Pilot screen (AID 1347049; calls by dose curve;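 further: HEK293 cells with hNpr1 and GloSensor cGMP luciferase stimulated by 0.1 nM hNppA; agonist-evoked cGMP luminescence read 20 min after hNppA addition; series mostly up to about 58 µM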)
How it was run: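 Cells expressing receptor plus cGMP biosensor are seeded and incubated overnight at 37C, then loaded with GloSensor reagent (2% final) at room temperature for 2 h. Library compounds go on for 30 min. A pre-read precedes agonist (hNppA, 0.1 nM final) and a 20-min readout.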

[12] = target: T1, Tyrosine-protein phosphatase non-receptor type substrate 1 (Homo sapiens) + Leukocyte surface antigen CD47 (Homo sapiens); experiment: CD47-SIRPalpha protein protein interaction - LANCE assay qHTS validation (AID 1347057; active means well fitted curve in the direction sought with a large enough effect in the signal ratio, with a control signal flat, not every such curve was filed as active; the % refers to the signal ratio; further: series mostly up to about 38 µM)
How it was run: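 Inhibition of soluble CD47/SIRPalpha ectodomain association by titrated compounds, measured as 665/615 nm time-resolved FRET ratio after sequential 30 min room-temperature incubations.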

[13] = qHTS of pediatric cancer cell lines to identify multiple opportunities for drug repurposing: Primary screen for DAOY cells (AID 1347090); further: nearly all actives have a fitted effect of over 55% in size; further: potency means the concentration at half of the fitted maximal effect
How it was run: as §1

[14] = Identifying Small Molecule Inhibitors of Pancreatic Cancer Stem Cells (SN12C, Adherent) (AID 1259358);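 further: potency means the concentration at half of the fitted maximal effect; cell survival measured after 48 h of compound exposure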
How it was run: (§2)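 Luminescent ATP readout (CellTiter-Glo) quantifies surviving cells after a 48 h drug incubation. Normalization uses DMSO wells as no inhibition and media-only wells as full inhibition; bortezomib served as positive control.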

[15] = Identifying Small Molecule Inhibitors of Pancreatic Cancer Stem Cells (A278, Adherent) (AID 1259361);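 further: viability read after 48 h compound exposure; nearly all actives have a fitted effect of over 35% in size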
How it was run: as §2

[16] = Identifying Small Molecule Inhibitors of Pancreatic Cancer Stem Cells (Panc1, Adherent) (AID 1259362); details: Potency: viability; further: potency means the concentration at half of the fitted maximal effect
How it was run: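 Endpoint: ATP-based luminescence, 48 h drug exposure. Bortezomib at 9.2 uM final as full-kill control; DMSO vehicle as negative control; activity normalized between vehicle and cell-free wells.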

[17] = P-glycoprotein substrates identified in KB-3-1 adenocarcinoma cell line, qHTS therapeutic library screen (AID 1346986); further: nearly all actives have a fitted effect of over 60% in size;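 further: potency means the concentration at half of the fitted maximal effect; potency is for cytotoxicity meaning loss of cell viability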
How it was run: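 72 h cell-killing screen, 500 cells/well, CellTiter-Glo luminescence. Paired lines KB-3-1/KB-8-5-11; P-gp dependence checked by tariquidar co-treatment and HEK-293 MDR-19 versus empty-vector cells.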

Atrial natriuretic peptide receptor 2 (Homo sapiens), sequence (P20594 whole entry, looked up): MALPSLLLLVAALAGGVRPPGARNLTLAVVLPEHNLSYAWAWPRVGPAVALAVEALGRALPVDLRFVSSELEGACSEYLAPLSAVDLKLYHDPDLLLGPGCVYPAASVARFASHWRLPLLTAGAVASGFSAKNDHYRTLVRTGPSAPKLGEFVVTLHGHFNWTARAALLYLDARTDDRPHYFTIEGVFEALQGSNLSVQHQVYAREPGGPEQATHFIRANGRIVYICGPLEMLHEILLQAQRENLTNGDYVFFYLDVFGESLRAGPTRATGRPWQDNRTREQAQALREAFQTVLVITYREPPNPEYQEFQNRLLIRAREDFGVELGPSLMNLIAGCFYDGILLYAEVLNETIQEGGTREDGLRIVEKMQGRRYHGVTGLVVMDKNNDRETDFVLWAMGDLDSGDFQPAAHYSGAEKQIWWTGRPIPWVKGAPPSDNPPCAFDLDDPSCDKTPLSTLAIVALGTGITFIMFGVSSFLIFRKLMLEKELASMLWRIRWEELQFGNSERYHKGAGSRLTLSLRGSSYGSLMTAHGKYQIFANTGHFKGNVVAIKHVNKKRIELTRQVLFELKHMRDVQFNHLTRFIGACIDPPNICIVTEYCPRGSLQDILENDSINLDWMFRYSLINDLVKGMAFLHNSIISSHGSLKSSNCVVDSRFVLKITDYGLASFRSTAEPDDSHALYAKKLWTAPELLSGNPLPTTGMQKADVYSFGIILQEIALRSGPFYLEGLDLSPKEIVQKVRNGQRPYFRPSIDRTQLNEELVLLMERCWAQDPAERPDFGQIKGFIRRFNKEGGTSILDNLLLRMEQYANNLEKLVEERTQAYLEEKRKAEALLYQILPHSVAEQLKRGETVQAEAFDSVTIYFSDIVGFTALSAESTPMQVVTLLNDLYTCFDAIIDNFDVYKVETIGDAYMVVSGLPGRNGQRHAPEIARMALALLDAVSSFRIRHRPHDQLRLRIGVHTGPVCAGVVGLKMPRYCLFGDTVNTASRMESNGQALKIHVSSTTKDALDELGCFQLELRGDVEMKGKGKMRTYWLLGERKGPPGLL
T1 sequence (P78324 whole entry, looked up, the tested form may be a part): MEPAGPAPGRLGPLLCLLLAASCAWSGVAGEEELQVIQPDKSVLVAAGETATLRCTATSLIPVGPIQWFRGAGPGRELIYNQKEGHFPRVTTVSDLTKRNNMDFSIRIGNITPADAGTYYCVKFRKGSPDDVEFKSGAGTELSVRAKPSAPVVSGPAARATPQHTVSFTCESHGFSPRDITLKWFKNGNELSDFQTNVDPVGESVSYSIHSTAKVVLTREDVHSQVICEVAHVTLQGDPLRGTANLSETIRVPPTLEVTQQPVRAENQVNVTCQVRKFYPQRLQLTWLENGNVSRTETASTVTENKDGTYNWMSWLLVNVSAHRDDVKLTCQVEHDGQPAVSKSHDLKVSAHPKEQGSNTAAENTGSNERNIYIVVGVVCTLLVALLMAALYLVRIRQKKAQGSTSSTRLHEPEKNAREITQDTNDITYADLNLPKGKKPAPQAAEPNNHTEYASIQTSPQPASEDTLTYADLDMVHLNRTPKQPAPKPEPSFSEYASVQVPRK
T1 sequence (Q08722 whole entry, looked up, the tested form may be a part): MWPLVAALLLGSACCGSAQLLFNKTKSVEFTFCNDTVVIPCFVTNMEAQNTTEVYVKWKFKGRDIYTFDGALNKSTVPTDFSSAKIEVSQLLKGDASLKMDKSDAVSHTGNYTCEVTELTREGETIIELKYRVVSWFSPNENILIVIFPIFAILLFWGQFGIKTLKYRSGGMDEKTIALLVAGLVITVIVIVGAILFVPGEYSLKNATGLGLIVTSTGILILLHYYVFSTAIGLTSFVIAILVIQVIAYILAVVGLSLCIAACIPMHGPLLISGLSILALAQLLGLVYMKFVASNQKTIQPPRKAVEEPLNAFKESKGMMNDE
Parathyroid hormone/parathyroid hormone-related peptide receptor (Homo sapiens), sequence (Q03431 whole entry, looked up): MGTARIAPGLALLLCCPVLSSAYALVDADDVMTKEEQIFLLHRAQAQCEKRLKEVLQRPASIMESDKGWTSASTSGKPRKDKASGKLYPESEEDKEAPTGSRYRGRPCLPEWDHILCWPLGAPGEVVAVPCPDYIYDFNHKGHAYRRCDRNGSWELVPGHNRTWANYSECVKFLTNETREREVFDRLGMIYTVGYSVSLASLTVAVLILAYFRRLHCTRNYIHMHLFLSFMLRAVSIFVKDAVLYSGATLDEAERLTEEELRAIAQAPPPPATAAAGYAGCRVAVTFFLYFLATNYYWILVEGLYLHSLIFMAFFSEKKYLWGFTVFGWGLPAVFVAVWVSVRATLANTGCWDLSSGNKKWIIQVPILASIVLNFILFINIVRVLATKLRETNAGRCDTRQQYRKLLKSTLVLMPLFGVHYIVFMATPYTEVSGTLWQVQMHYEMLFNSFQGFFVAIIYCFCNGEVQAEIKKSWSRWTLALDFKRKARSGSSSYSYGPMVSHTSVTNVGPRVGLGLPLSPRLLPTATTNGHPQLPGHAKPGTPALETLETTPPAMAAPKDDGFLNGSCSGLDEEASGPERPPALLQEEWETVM
Atrial natriuretic peptide receptor 1 (Homo sapiens), sequence (P16066 whole entry, looked up): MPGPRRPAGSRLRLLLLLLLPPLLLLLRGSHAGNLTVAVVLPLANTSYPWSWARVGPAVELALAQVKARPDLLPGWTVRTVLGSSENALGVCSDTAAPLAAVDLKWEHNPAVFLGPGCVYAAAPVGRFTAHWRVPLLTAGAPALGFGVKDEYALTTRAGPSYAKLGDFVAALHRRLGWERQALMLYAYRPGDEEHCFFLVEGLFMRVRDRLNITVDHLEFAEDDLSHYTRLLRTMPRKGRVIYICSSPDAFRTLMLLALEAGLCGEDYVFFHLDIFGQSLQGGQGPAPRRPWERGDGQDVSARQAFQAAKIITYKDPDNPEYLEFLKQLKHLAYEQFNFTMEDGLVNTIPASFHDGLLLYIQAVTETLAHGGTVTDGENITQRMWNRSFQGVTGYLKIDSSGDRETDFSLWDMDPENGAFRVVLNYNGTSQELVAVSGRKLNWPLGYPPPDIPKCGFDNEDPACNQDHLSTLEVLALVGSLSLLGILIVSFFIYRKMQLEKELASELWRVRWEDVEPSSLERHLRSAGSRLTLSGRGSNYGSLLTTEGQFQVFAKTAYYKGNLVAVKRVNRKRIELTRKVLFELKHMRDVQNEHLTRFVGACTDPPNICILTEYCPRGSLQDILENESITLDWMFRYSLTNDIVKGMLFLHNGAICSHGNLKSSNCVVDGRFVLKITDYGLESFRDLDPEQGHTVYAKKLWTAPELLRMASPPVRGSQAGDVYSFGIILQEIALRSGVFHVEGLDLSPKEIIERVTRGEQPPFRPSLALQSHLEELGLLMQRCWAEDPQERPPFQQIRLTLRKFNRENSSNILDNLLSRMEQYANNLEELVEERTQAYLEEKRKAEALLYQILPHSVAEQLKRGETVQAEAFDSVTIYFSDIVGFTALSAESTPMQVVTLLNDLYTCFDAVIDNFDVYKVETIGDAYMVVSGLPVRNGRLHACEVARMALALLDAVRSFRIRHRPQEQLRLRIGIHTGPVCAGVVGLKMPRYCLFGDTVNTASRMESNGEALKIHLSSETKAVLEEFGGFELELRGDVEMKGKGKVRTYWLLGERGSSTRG

SMILES | Potency [1] | Potency [2] | Potency [3] | Potency [4] | Potency [5] | Potency [6] | outcome [7] | Potency [8] | Potency [9] | Potency [10] | Potency [11] | outcome [12] | Potency [13] | Potency [14] | IC50 (viability decrease) [15] | Potency [16] | Potency [17]
O=C1c2ccccc2-c2n[nH]c3cccc1c23 | inactive | 18.4 µM (active) | inactive | inactive | inactive | inactive | inactive | inactive | inactive | 1.87 µM (active) |  |  |  |  |  |  | 
O=C(O)c1cccnc1Nc1cccc(C(F)(F)F)c1 | inactive | inactive |  | inactive | inactive | inactive | inactive | inactive | inactive | inactive | inactive | inactive | inactive |  |  |  | 
COc1ccc2cc([C@H](C)C(=O)O)ccc2c1 | inactive | inactive | inactive | inactive | inactive | inactive |  | inactive | inactive | inactive | inactive | inactive | inactive |  |  |  | 
S=c1nc[nH]c2nc[nH]c12 | inactive | 2.59 µM (active) and 2.64 µM (active) |  |  | 14800 nM (active) |  |  | 8.36 µM (active) and 20.8 µM (active) | 1.19 µM (active) and 3.32 µM (active) | 1.33 µM (active) |  |  | 2.66 µM (active) and 5.9 µM (active) | 38200 nM (active) | 1710 nM (active) | 5400 nM (active) | 
Nc1nc(Cl)nc2c1ncn2[C@H]1C[C@H](O)[C@@H](CO)O1 | inactive | inactive |  |  |  |  |  | 1.17 µM (active) | 7.43 µM (active) | 2.96 µM (active) |  |  |  |  | 95.9 nM (active) |  | 
CN(c1nccc(=O)[nH]1)C1CCN(c2nc3ccccc3n2Cc2ccc(F)cc2)CC1 | inactive | inactive |  |  | inactive |  |  | inactive | inactive | inactive |  |  | inactive |  |  |  | inactive
Nc1ncn([C@H]2C[C@H](O)[C@@H](CO)O2)c(=O)n1 | inactive | inactive |  |  | inactive |  |  | inactive | inactive | inactive |  |  | inactive |  |  |  | inactive
O=C(NCCO[N+](=O)[O-])c1cccnc1 | inactive | inactive |  |  | inactive |  |  | inactive | inactive | inactive |  |  | inactive |  |  |  | inactive
CCCOc1ccc2nc(NC(=O)OC)[nH]c2c1 | inactive | 231 nM (active) and 651 nM (active) and 11.8 nM (active) |  |  | 46.9 nM (active) |  |  | 187 nM (active) and 131 nM (active) | 0.001 µM (active) | 33.5 nM (active) and 11.8 nM (active) |  |  | 66.8 nM (active) and 14.8 nM (active) |  |  |  | 291 nM (active)
O=C(CS(=O)Cc1ccco1)NCC=CCOc1cc(CN2CCCCC2)ccn1 (centres undefined) | inactive | inactive |  |  | inactive |  |  | inactive | inactive | inactive |  |  | inactive |  |  |  | 
